Experimental data from PubChem BioAssay.
The source made the active and inactive calls.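 Rule for the calls: active = growth inhibition above 50% at the single 2 µM test dose, taken to imply half-maximal potency below 2 µM; inactive = the rest.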

test: antimalarial activity against Dd2 strain (AID 2302);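 note: 0% = DMSO untreated growth and 100% = chloroquine plus artemisinin killed control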; settings: P. falciparum Dd2 in RBCs, LDH growth readout, 72 h; at 2 µM; active compounds read high

Growth inhibition, inactive:
Cc1ccc2[nH]c3c(NCCN(C)C)ncnc3c2c1 5%
Cc1ccc(CN2CCCCC(NC(=O)c3cc4ccccc4s3)C2)cc1 (stereo not drawn) 8%
O=C(/C=C/c1ccc(C(F)(F)F)cc1)NCCCCCN1CCN(C(=O)Nc2ccc(F)c(Cl)c2)CC1 -6%
O=C(NCC1CCN(CCN2CCc3ccc4c(c3C2)OCO4)CC1)c1ccc(-c2ccc(C(F)(F)F)cc2)cc1 34%
CCNc1cc(C)nc(Nc2ccc(NC(=O)c3ccco3)cc2)n1 32%

Growth inhibition, active:
Cc1[nH]c(C)c(-c2ccc(OCCCc3ccccn3)cc2)c(=O)c1Br 97%
Cc1cccc2[nH]c(-c3ccc(-c4cccc(NC(=O)c5cccc(C(N)=O)c5)c4)cc3)nc12 87%
Cc1cccc(C)c1OC(=O)[C@@H](C)[C@@H](O)C1(Sc2ccccc2)CCN(C)CC1 92%
N#Cc1ccc(-c2ccc(C(=O)NCC3CCN(CCN4CCC(c5ccc6c(c5OCC(N)=O)CCCC6)CC4)CC3)cc2)cc1 99%
CCCN(CCC)CCOc1ccc(C(O)(C#CC(O)(c2ccc(OCCN(CCC)CCC)cc2)c2cccc(Cl)c2)c2cccc(Cl)c2)cc1 (stereo not drawn) 98%
CC(C#N)Cc1ccc(-c2cnc(N)c3cc(-c4ccnc(N)n4)ccc23)cc1 (stereo not drawn) 62%
CN(C)Cc1cccc(-c2cnc(N)c(-c3nc4ccc(S(C)(=O)=O)cc4[nH]3)c2)c1 61%
O=c1ccc(-c2nc3cc(Cl)c(Cl)cc3n2Cc2ccc(Cl)cc2Cl)c[nH]1 67%
